Bioassay records deposited in PubChem BioAssay by National Center for Advancing Translational Sciences (NCATS).
Hits are enriched below; roughly 2.5% of the tested compounds scored in any of these assays.
Pol beta inh: DNA polymerase beta (human) inhibition. Pol beta primer extension/strand displacement, fluorescence kinetic. Potency, µM (titrated, usually from 114 µM), for the others: at the top dose activity change, negative = inhibition, most hits filed as inhibitors. 340,000 compounds, 1.3% hits; also: % is scaled to controls: 0 for no effect and ±100 for the full control effect
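10 nM enzyme + cpd, 15 min RT; start with substrate 50 nM final; read 0 min and after 10 min RT. Corrected, normalized data; 4-parameter Hill curve fit.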
POLI inh: DNA polymerase iota (human) inhibition; Q9UNA4; 390,000 compounds, 1% hits; Potency, µM (doses to about 115 µM), for the others: top-dose activity, negative = inhibition, usual class: inhibitors; Pol iota fluorescent replication assay, 10 min
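Fluorescent replication assay read twice, at 0 min and 10 min after adding 50 nM (final) substrate. Enzyme (10 nM) and compounds were first incubated 15 min at room temperature; enzyme-free buffer wells were negative controls.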
Pol kappa inh-1: blocks human DNA polymerase kappa activity. Q9UBT6. purified Pol kappa, fluorescent DNA synthesis assay, 10 min. Potency, µM (titrated, usually from 107 µM), for the others: at the top dose activity, negative = inhibition, most hits filed as inhibitors. 400,000 compounds, 0.53% hits; also: % is scaled to controls: 0 for no effect and ±100 for the full control effect
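First, compounds were pin-transferred onto 10 nM Pol kappa. After 15 min at room temperature, substrate was added to 50 nM final. Fluorescence was then measured kinetically at 0 and 10 min.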
APE1 inh-1: inhibitors of human APE1 endonuclease. recombinant APE1, TAMRA/BHQ-2 abasic DNA cleavage fluorescence. 350,000 compounds, 0.35% hits. P27695. Potency, µM (highest dose often 65.8 µM), for the others: top-dose activity change, negative = inhibition, hits mostly inhibitors;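 also: plate controls were vehicle for no effect and reference inhibitor for full effect; nearly all actives have a fitted effect of over 55% in size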
Target sequence (P27695 whole entry, looked up): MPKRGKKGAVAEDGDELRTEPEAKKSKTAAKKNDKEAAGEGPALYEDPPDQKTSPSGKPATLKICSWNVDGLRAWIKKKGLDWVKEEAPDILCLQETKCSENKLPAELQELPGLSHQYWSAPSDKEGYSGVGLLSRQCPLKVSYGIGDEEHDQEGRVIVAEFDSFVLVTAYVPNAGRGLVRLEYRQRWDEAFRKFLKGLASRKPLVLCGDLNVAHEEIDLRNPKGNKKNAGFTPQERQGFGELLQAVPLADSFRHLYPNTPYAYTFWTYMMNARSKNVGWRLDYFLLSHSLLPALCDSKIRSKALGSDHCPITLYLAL
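Step 1: APE1 (0.75 nM) with compound, 15 min RT. Step 2: add 50 nM fluorophore/quencher THF duplex. Step 3: three fluorescence reads 60 s apart (525/598 nm); read 3 minus read 1 = reaction progress.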
L3MBTL1 inh-1: L3MBTL1 (human) inhibition | 230,000 compounds, 0.66% hits | Potency, µM (highest dose often 57.1 µM), without a hit: top-dose activity, negative = inhibition, actives largely listed as inhibitors | AlphaScreen L3MBTL1–H3K9me1 peptide binding; also: % is scaled to controls: 0 for no effect and ±100 for the full control effect; nearly all actives have a fitted effect of over 60% in size
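AlphaScreen assay: L3MBTL1 (50 nM final) was preincubated 30 min at room temperature with biotinylated H3(1-15)K9me1 peptide (75 nM final), then 30 min with library compounds; streptavidin donor and nickel chelate acceptor beads (10 ug/mL final) added, 30 min dark.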
Pol eta inh-1: blocks human DNA polymerase eta activity | 390,000 compounds, 1.2% hits | recombinant Pol eta, fluorescent DNA replication assay | Q9Y253 | Potency, µM (doses to about 114 µM), inactives show top-dose activity change, negative = inhibition, most hits filed as inhibitors; also: % is scaled to controls: 0 for no effect and ±100 for the full control effect
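Pol eta (10 nM) was preincubated with compounds for 15 min at room temperature, after which fluorescent replication substrate (50 nM final) was added to start the reaction. Fluorescence was read kinetically at 0 and 10 min.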
APE1 dye cs: displaces fluorescent dye from DNA, flagging APE1 artifacts. shares compounds with APE1 inh-1. DNA fluorescent dye displacement counterscreen, fluorescence. Potency, µM (highest dose often 28.5 µM), without a hit: at the top dose activity change, negative = inhibition, most hits filed as inhibitors. 480 compounds, 7% hits;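 also: loss of thiazole orange fluorescence as the dye is displaced from duplex DNA; 0% = ThO with dsDNA and no compound and -100% = ThO without dsDNA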
Endo IV inh: blocks E. coli endonuclease IV DNA cleavage; 560 compounds, 4% hits; shares compounds with APE1 inh-1; Potency, µM (doses to about 27.1 µM), for inactives: top-dose activity change, negative = inhibition, usual class: inhibitors; E. coli Endo IV, fluorogenic AP-site DNA cleavage;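 also: plate controls were uninhibited enzyme wells for no effect and no enzyme buffer wells for full effect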
APE1 inh-2: APE1 (human) endonuclease inhibition, confirmation. purified APE1, fluorogenic abasic-site DNA cleavage. 750 compounds, 44% hits. AID 2572. shares compounds with APE1 inh-1. Potency, µM (series often up to 57.1 µM), for inactives: at the highest dose activity change, negative = inhibition, hits mostly inhibitors; also: % is scaled to controls: 0 for no effect and ±100 for the full control effect; nearly all actives have a fitted effect of over 30% in size
APE1 FP: displaces DNA from human APE1 in FP assay; AID 2573; shares compounds with APE1 inh-1; Potency, µM (top dose mostly 28.5 µM), inactives show at the top dose activity, negative = inhibition, hits mostly inhibitors; 480 compounds, 7% hits; APE1 binding to TAMRA-labelled double-stranded DNA, fluorescence polarization displacement; also: % is scaled to controls: 0 for no effect and ±100 for the full control effect
L3MBTL1 inh-2: validation of human L3MBTL1 methyl-lysine binding inhibitors. shares compounds with L3MBTL1 inh-1. L3MBTL1 methyl-lysine binding inhibition, biochemical qHTS. Potency, µM, most hits filed as inhibitors. 500 compounds, 91% hits. AID 540279; also: nearly all actives have a fitted effect of over 70% in size
L3MBTL1 ctr: counter-screen for L3MBTL1 inhibitors: AlphaScreen signal interference; AlphaScreen counterscreen, signal inhibition; Potency, µM (series often up to 57.1 µM), for inactives: at the highest dose activity change, negative = inhibition, actives largely listed as inhibitors; AID 602224; shares compounds with L3MBTL1 inh-1; 500 tested, under 10 active; also: 0% is about no effect
POLI cherry-pick: Inhibitors of human DNA polymerase iota, confirmation | shares compounds with Pol kappa inh-1 | Pol iota primer extension, TAMRA/BHQ fluorescence | Potency, µM, most hits filed as inhibitors | 1,500 compounds, 77% hits | AID 720496
Pol kappa inh-2: confirmation of human DNA polymerase kappa inhibitors | shares compounds with Pol eta inh-1 | purified Pol-kappa, fluorescent strand-displacement substrate | Potency, µM, most hits filed as inhibitors | 920 compounds, 76% hits
Pol eta inh-2: Pol eta (human) inhibition, cherry-pick confirmation | shares compounds with Pol eta inh-1 | Pol eta primer extension, TAMRA/BHQ fluorescence, 10 min | Potency, µM, hits mostly inhibitors | 2,600 compounds, 64% hits
* marks the source's active call; other numbers are inactive results; ? = inconclusive; · = no result shown; [ ] = another dose, or the depositor's remark. Calls follow the shape of the dose curve; as a rule, active = well fitted curve in the direction sought with a large enough effect; inconclusive = small, poorly fitted or top-dose-only effect, or another doubt; inactive = no such curve, though single readings can be large; an effect the other way counts as inactive or inconclusive. Potency is read from the fitted curve at half-maximal effect.

SMILES | Pol beta inh | POLI inh | Pol kappa inh-1 | APE1 inh-1 | L3MBTL1 inh-1 | Pol eta inh-1 | APE1 dye cs | Endo IV inh | APE1 inh-2 | APE1 FP | Pol kappa inh-2 | Pol eta inh-2 | others
O=C(Nc1ccc2oc(-c3ccncc3)nc2c1)c1ccc(F)cc1 | 0% | 69% | -16% | 5% | · | 2% | · | · | ? | · | · | ·
CC1=NN(c2ccc(Cl)c(C(=O)O)c2)C(=O)/C1=C\c1ccc(-c2ccc(C(=O)O)cc2)o1 | 16µM* | ? | ? | 25µM* | · | 13µM* | ? | 10% | 13µM* | 1% | 15* | ?
O=C(O)c1ccc(/C=C2\SC(=S)N(NC(=O)c3ccccc3)C2=O)cc1 | ? | ? | ? | 36% | · | -15% | · | · | · | · | · | ·
Oc1ccc(Cc2ccccc2)c2cccnc12 | · | -16% | -5% | · | · | -18% | · | · | · | · | · | ·
Oc1ccc(-c2cn3c(n2)SCC3)cc1O | 1.3µM* | 2.5µM* | 7.1µM* | 1.6µM* | · | 2.8µM* | 3% | 95% | 13µM* | -5% | · | 3.4* | POLI cherry-pick=9.5*
O=C(Cn1c(=O)n(Cc2ccco2)c(=O)c2c3c(sc21)CCCCC3)c1ccccc1 | 10µM* | ? | -36% | ? | 35µM* | ? | ? | -6% | -23%[24.4 µM] | 5% | · | · | L3MBTL1 inh-2=3.8*;L3MBTL1 ctr=-24%
CC(=O)Nc1sc2c(c1-c1nc3ccccc3s1)CCN(C(C)C)C2 | 3.5µM* | ? | ? | 13µM* | 30% | ? | 6% | 13µM* | 3.5µM* | 2.5µM* | 12* | · | POLI cherry-pick=19*
COc1ccccc1-n1c(C)cc(/C=C2\C(=N)N3N=C(CC(=O)N4CCOCC4)SC3=NC2=O)c1C | 22% | 14% | 0% | 7% | · | -2% | · | · | · | · | · | ·
CC(C)(O)CCCC(C)(O)c1ccc(C(=O)O)cc1O (stereo not drawn) | 40µM* | 35µM* | ? | ? | · | 10µM* | -1% | 10% | 11µM* | -2% | · | 60*
CC1(C)OC(=O)C(=Cc2ccc(-c3ccc(Cl)c(C(=O)O)c3)o2)C(=O)O1 | ? | ? | 40µM* | 22µM* | 6.3µM* | 10µM* | 0% | 2% | ? | -4% | · | 27*
CC1CCCCN1S(=O)(=O)c1ccc2[nH]c(=O)cc(C(=O)NCCc3ccc(Cl)cc3)c2c1 (stereo not drawn) | ? | -27% | 4%[60.1 µM] | · | · | -7% | · | · | · | · | · | ·
CCCN(Cc1cccs1)C(=O)Nc1ccc(Br)c(C)c1 | ? | 3% | -14% | · | · | 3% | · | · | · | · | · | ·
O=C1CS(=O)(=O)N(Cc2cccc(F)c2)c2ccc(Br)cc21 | · | ? | 4% | 45% | -1% | 0% | · | · | · | · | · | ·
CCN(CC)Cc1cc(O)c(CN(CC)CC)cc1O | 3.5µM* | ? | 8.9µM* | 6.3µM* | 3.2µM* | 50µM* | · | · | ? | · | · | ?
COC(=O)c1ccc(N2NC(=O)/C(=C/c3ccc(-c4ccc(Cl)c(C(=O)O)c4)o3)C2=O)cc1 | 22µM* | 8.9µM* | 28µM* | 25µM* | 6.3µM* | 3.2µM* | 6.3µM* | -7% | ? | 0% | 4.7* | 7.6* | L3MBTL1 inh-2=1.7*;L3MBTL1 ctr=-17%;POLI cherry-pick=27*
O=C(Nc1ccc(F)c(F)c1)c1cnn2c1NC(=C1CC1)C=C2C(F)F | · | -19% | -8% | · | · | · | · | · | · | · | · | ·
N#C/C(=C\c1cc(O)c(O)c(O)c1)C(N)=O | ? | ? | -1% | 3.5µM* | -88% | 4% | 4% | 160% | ? | 1% | · | 67* | POLI cherry-pick=19*
